# Records with an inconclusive call do not appear. Values without a mark were called inactive. Activity calls are given as the source filed them. The call rests on the fitted dose curve; in most records, active means well fitted activation curve with a large enough effect in the repeat runs; inconclusive means weak or mixed curves; inactive means flat fitted curve, though single readings scatter.
# Assay: qHTS assay for small molecule agonists of the antioxidant response element (ARE) signaling pathway measured by Nrf2-dependant transcriptional activity (AID 720636); further: % of control where 0% means no effect
# Conditions: ARE-luc HepG2, Nrf2 luciferase reporter, 16 h; series mostly up to 92.4 µM; activation: at the top concentration
# Excerpt: National Center for Advancing Translational Sciences [NCATS] NIH Chemical Genomics Center [NCGC] U.S. Environmental Protection Agency [EPA] National Institutes of Environmental Health Sciences [NIEHS] National Toxicology Program [NTP] Assay Overview: The antioxidant response element (ARE) signaling pathway plays an important role in the cellular anti-oxidant defense. Exposure to stressors which are exogenous like ionizing radiations, chemicals, U-V light, and endogenous like cell signaling, metabolic processes or inflammation, reactive oxygen species (ROS), can induce oxidative stress in the cells. Oxidative stress has been implicated in the pathogenesis of a variety of diseases ranging from cancer to neurodegeneration. ARE-luc HepG2 cell line (Simmons et al., Current Chemical Genomics, 5:1-12, 2011) has been used for identifying the chemicals that induce oxidative stress. The cell line has an Nrf2-responsive luciferase reporter gene that has been engineered to measure Nrf2-dependant transcriptional activity.
# Assay Protocol Summary: For measuring ARE induction; 2,000 ARE-luc HepG2 cells in 5 uL of assay medium containing 1% dialyzed FBS per well were dispensed into white wall/solid bottom 1536-well plates using a Flying Reagent Dispenser (FRD) (Aurora Discovery). The assay plates were incubated for 6 hr at 37 C to allow cell attachment to the well bottom, followed by the transfer of 23 nL compound or DMSO vehicle by a pin tool (Kalypsys). The plates were incubated for 16 hr at 37 C and 5% CO2, followed by the addition of 5 uL of ONE-GloTM luciferase reagent (Promega) into each well using FRD. After 30 min room temperature incubation, plates were read on a ViewLux plate reader (PerkinElmer).
SMILES,activation [%],outcome
O=C1CCC(=O)O1,-1.38,–
C=Cc1ccccn1,-1.69,–
CC(C)C=O,-0.694,–
C1CCCC1,-1.37,–
Cc1cccc2sc(N)nc12,0.654,–
C=C(C)OC(C)=O,-1.48,–
O=C(O)c1ccc(Cl)c(Cl)c1,-0.803,–
CC(C)=CCC/C(C)=C/C=O,–,inactive
Cc1cccc(C(=O)O)c1[N+](=O)[O-],-0.681,–
Cc1ccc(CO)cc1,-0.584,–
CCCCN(CCO)CCCC,-0.0441,–
c1ccc(Nc2ccccc2)cc1,–,inactive
CCC(C)O (stereo not given),-0.625,–
Clc1cc(Cl)cc(Cl)c1,-2.11,–
CNC(=O)c1ccccc1,-1.27,–
CCCC(Cl)CCCC(Cl)CCC(Cl)CCC(Cl)CCC(Cl)CCCC(Cl)CCC (stereo not given),0.983,–
CCC1CO1 (stereo not given),-0.333,–
N#CC1(O)CCCCC1,-1.69,–
Nc1ccccc1S(=O)(=O)O,-0.625,–
CCC=O,0.228,–

SMILES,activation [%],outcome
CC=C(Cl)Cl,-1.1,–
Cc1nc2ccc(Cl)cc2[nH]1,-1.91,–
CCCC(C)CO (stereo not given),-0.439,–
COCCOC(=O)c1ccccc1C(=O)OCCOC,-2.56,–
O=[N+]([O-])c1ccc(CCO)cc1,-0.715,–
C=C(C)C(=O)OCCCCCC,-0.549,–
Oc1c(Cl)ccc(Cl)c1Cl,0.206,–
CC(=O)Nc1ccccc1C,0.137,–
CC/C=C1/OC(=O)c2ccccc21,-0.0311,–
NC(N)=S,-1.1,–
Cc1cc([N+](=O)[O-])ccc1N,-0.225,–
CCCCCNCCCCC,–,inactive
COc1ccc(N)c(OC)c1,-1.27,–
O=C(Cl)c1cccc([N+](=O)[O-])c1,-0.259,–
CC(C)CO,-1.2,–
CCN(CC)c1cccc(O)c1,-0.895,–
OCCO,-0.815,–
CCCCCCCCC,-0.696,–
CC(N)CN (stereo not given),-1.18,–
CC(=O)OC(C)C,-0.432,–
